SMILES strings stand for the structures. The whole screen tested about 310,000 compounds, of which about 14,000 (4.5%) showed an effect of 50% or more. The effect is printed as a negative number. The full list was thinned out, with strong results kept by preference.
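Further: peak tail current of the secondary pulse compared with the same well before compound.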

For this experiment, the target named is human ether-à-go-go-related gene (hERG) potassium channel (human, UniProt Q12809). Briefly: primary screen, population patch clamp on CHO cells stably expressing hERG; higher = less effect of the substance.
human ether-à-go-go-related gene (hERG) potassium channel, sequence (Q12809 whole entry, looked up): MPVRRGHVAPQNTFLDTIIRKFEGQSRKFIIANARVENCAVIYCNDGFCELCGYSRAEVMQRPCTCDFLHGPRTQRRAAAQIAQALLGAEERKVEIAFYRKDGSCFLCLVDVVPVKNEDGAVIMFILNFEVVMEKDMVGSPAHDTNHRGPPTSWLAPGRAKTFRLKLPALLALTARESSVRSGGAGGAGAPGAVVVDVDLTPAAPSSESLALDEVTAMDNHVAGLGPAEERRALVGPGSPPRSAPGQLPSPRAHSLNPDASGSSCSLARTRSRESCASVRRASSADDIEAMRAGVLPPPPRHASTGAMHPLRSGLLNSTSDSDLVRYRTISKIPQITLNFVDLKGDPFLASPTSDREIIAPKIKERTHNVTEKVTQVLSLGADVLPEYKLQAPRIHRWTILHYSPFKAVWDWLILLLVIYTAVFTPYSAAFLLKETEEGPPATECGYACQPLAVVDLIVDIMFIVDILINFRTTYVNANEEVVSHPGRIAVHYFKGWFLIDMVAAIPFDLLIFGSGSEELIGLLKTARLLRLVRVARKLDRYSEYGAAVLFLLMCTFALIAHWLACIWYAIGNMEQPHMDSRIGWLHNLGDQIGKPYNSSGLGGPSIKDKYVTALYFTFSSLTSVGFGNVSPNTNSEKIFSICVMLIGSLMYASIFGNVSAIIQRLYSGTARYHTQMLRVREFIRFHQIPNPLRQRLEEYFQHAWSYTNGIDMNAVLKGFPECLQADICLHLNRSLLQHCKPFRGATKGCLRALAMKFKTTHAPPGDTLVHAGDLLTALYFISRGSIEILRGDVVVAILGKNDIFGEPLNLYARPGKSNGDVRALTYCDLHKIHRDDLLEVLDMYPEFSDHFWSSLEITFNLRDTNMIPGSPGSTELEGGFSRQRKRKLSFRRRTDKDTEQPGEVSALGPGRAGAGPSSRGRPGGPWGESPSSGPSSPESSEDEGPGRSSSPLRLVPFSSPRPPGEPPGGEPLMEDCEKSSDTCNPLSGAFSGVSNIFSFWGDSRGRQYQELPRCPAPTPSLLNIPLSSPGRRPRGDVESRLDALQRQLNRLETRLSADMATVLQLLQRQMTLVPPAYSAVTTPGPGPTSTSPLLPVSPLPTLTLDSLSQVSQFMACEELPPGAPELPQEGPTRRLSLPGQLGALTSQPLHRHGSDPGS
As for `CCN1CC(CN(C)Cc2nc(-c3ccc(OC)c4ccccc34)oc2C)CC1=O` (stereo not drawn), the “hERG current change (%, negative = inhibition) at 10uM” value was found to be -37.2%.

As to `COc1cccc(/C=C2/C(=O)NN(c3ccc(C)c(C)c3)C2=O)c1`, the “hERG current change (%, negative = inhibition) at 10uM” value is given as -3.01%. Consider `Cn1c(=O)c2c(nc(Br)n2CCCc2ccccc2)n(C)c1=O`, for which the “hERG current change (%, negative = inhibition) at 10uM” value is listed as -9.05%.

For the compound `Clc1ccccc1-c1ccc(/C=N/n2cnnc2)o1`, the “hERG current change (%, negative = inhibition) at 10uM” value was -24.1%. Under `Cc1ccc(C(=O)NNC(=O)COc2ccc(Cl)cc2C)o1` stands -57.6%; under `COc1ccccc1NC(=O)Nc1nn(C)c2cccc(N(C)C)c12`, 11%; under `COC(=O)c1ccc(/C=N/NS(=O)(=O)c2cc(C)ccc2C)cc1`, -0.827%. Regarding `Cc1ccc(C)c(N2CCN(C(=O)c3ccc(CS(=O)Cc4cccc(Cl)c4)o3)CC2)c1` (stereo not drawn), the “hERG current change (%, negative = inhibition) at 10uM” value amounted to -6.6%. To `Cl.Cn1c(=N)n(CC(O)c2ccco2)c2ccccc21` (stereo not drawn) belongs -9.79%. For the compound `CC(=O)c1c(CSc2ccccc2)oc2ccc(O)c(CN(C)C)c12.Cl`, the “hERG current change (%, negative = inhibition) at 10uM” value is listed as -70.8%. To `CNC(=O)COc1coc(CN2CCN(c3ccc(OC)cc3)CC2)cc1=O` belongs 1.11%; to `COc1cc(C(=O)N2CCN(c3ccc([N+](=O)[O-])cc3)CC2)ccc1OCc1c(C)noc1C`, -60.2%; to `COC(=O)C(C)Sc1nc2c(c(=O)[nH]c(=O)n2C)n1CCC(C)C` (stereo not drawn), -24.6%. To `CCCn1c(=O)c(C(=O)c2ccccc2)nc2ccccc21` belongs -27.4%; to `O=C(COC(=O)c1cc[n+]([O-])cc1)Nc1ccc(Cl)cc1[N+](=O)[O-]`, 15.6%; to `CC(C)(O)c1ccc2c(c1)CCC1C(C)(C(=O)O)CCCC21C` (stereo not drawn), 4.17%.

As for `Cc1ccc2c(CN3CCN(CCO)CC3)cc(=O)oc2c1`, the “hERG current change (%, negative = inhibition) at 10uM” value was -74.9%.

For `CNCCCC1c2ccccc2C=Cc2ccccc21.Cl`, the “hERG current change (%, negative = inhibition) at 10uM” value came out at 13.2%.

In the case of `O=[N+]([O-])c1cc(/C=N\Nc2ccccn2)ccc1Cl`, the “hERG current change (%, negative = inhibition) at 10uM” value was 18.4%. Under `CCOc1ccc(CNC(=O)CCCn2ccc3cc(S(=O)(=O)N4CCCC4)ccc32)cc1` stands -32.7%. To `Cc1ccc(S(=O)(=O)N2CCN(C(=O)CN3CCN(C)CC3)C2)cc1` belongs 14.1%; to `CC(C)OCCCNC(=O)c1ccc(Br)cc1`, -8.3%. In the case of `S=C(NCCSCc1c(Cl)cccc1Cl)Nc1ccccc1`, the “hERG current change (%, negative = inhibition) at 10uM” value was determined as -3.31%. Consider `N=c1c(S(=O)(=O)c2ccccc2)cc2c(=O)n3ccccc3nc2n1CCCN1CCOCC1`, for which the “hERG current change (%, negative = inhibition) at 10uM” value was -65.9%.

The values above are taken from article PMC4336329 (PLoS ONE, 2015).
